# Reference: PubChem BioAssay (Tox21)
# Records with an inconclusive call do not appear. A call without a number means that no potency is given here. Activity calls are given as the source filed them. Unless noted, calls follow the shape of the dose curve; as a rule, active = well fitted curve in the direction sought with a large enough effect in the repeat runs; inconclusive = weak or mixed curves; inactive = no such curve, though single readings can be large; an effect the other way counts as inactive or inconclusive.
# Columns and labels:
# [1] = qHTS assay to identify small molecule antagonists of the estrogen receptor alpha (ER-alpha) signaling pathway - cell viability counter screen (AID 743074; calls by dose curve;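 also: HEK293 cells carrying ER-alpha-UAS-bla reporter stimulated with 17beta-estradiol; nearly all actives have a fitted effect of over 45% in size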)
# [2] = qHTS assay to identify small molecule antagonists of the estrogen receptor alpha (ER-alpha) signaling pathway using the BG1 cell line - cell viability counter screen (AID 743081);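 also: compound given together with 17beta-estradiol as the ER stimulus; nearly all actives have a fitted effect of over 45% in size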
# Aromatase (Homo sapiens) = Aromatase (Homo sapiens) (UniProt P11511); test: qHTS assay to identify aromatase inhibitors (AID 743083); also: nearly all actives have a fitted effect of over 55% in size; also: potency is read from the fitted curve at half-maximal effect
# Chain of Aromatase (Homo sapiens) (P11511 whole entry, looked up): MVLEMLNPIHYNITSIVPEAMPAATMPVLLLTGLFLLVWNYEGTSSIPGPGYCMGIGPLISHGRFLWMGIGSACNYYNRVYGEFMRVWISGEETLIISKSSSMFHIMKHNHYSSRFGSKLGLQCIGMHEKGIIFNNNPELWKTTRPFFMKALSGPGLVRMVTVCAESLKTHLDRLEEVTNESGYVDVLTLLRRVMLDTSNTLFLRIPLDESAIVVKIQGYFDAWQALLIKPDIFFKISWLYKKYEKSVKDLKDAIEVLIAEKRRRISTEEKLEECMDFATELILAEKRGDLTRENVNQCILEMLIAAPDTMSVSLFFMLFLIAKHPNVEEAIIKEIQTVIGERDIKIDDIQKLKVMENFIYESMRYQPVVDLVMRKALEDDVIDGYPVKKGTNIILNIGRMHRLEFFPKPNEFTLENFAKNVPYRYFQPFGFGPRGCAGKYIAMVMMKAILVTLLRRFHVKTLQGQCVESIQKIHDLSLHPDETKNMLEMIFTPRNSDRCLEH
# [3] = qHTS assay to identify aromatase inhibitors - cell viability counter screen (AID 743084);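 also: cells stimulated with testosterone during compound exposure; nearly all actives have a fitted effect of over 55% in size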; also: potency is read from the fitted curve at half-maximal effect
# [4] = target: Aryl hydrocarbon receptor (Homo sapiens) (UniProt P35869); test: qHTS assay to identify small molecule that activate the aryl hydrocarbon receptor (AhR) signaling pathway (AID 743085); also: nearly all actives have a fitted effect of over 15% in size; also: potency is read from the fitted curve at half-maximal effect;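 as to activation: HG2L7.5c1 human HepG2 liver cells with stably integrated DRE-driven firefly reporter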
# Chain of Aryl hydrocarbon receptor (Homo sapiens) (P35869 whole entry, looked up): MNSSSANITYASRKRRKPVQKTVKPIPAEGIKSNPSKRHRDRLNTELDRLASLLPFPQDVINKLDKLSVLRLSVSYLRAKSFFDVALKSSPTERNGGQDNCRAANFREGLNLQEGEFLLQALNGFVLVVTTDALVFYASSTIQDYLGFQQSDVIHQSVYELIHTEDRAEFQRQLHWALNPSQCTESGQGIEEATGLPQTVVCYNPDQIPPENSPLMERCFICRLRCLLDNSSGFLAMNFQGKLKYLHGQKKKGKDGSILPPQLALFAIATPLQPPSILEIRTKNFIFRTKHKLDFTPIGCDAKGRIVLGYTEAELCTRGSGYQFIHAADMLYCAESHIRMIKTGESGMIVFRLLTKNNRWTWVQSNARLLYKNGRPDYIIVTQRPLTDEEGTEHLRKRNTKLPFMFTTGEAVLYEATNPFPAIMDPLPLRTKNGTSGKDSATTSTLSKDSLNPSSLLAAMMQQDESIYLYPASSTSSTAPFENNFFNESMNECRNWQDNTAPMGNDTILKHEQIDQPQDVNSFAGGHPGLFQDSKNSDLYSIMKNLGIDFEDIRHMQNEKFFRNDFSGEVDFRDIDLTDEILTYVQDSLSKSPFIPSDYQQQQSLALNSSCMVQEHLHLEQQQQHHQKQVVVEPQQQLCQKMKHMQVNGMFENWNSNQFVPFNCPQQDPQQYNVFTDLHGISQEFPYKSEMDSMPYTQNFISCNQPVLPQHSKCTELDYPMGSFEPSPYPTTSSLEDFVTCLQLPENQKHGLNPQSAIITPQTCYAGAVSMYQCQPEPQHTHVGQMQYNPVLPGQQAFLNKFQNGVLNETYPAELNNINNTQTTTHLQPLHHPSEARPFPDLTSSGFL
# Method in brief: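 Reporter assay in engineered HepG2 line HG2L7.5c1, whose plasmid carries twenty dioxin responsive elements upstream of firefly luciferase. Treatment lasted 24 h at 37C; ONE-Glo luminescence gauged induction.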
# [5] = qHTS assay to identify small molecule that activate the aryl hydrocarbon receptor (AhR) signaling pathway - cell viability counter screen (AID 743086);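 also: HepG2 liver cells carrying the AhR DRE luciferase reporter; nearly all actives have a fitted effect of over 45% in size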
# Method in brief: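 HepG2-AhR-luc (HG2L7.5c1) cells, 4000/well, treated 24 h at 37 C with compound; viability measured as CellTiter-Fluor fluorescence after 30 min in the same wells as the luciferase read.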
# [6] = qHTS assay to identify small molecule antagonists of the peroxisome proliferator-activated receptor gamma (PPARg) signaling pathway - cell viability counter screen (AID 743194); conditions: Potency: co-treated with 50 nM rosiglitazone unless noted; also: nearly all actives have a fitted effect of over 55% in size; also: potency is read from the fitted curve at half-maximal effect
# Method in brief: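 Cytotoxicity counter screen in PPARg-bla HEK293H cells, same wells as reporter assay. Compounds plus 50 nM rosiglitazone (final) for 17 h at 37 C, then viability read by CellTiter-Glo luminescence.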
# [7] = qHTS assay for small molecule activators of the heat shock response signaling pathway - cell viability counter screen (AID 743209); also: nearly all actives have a fitted effect of over 50% in size; also: potency is read from the fitted curve at half-maximal effect
# Method in brief: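 Luminescence from CellTiter-Glo, added after the beta-lactamase FRET read, gave the viability signal. Cells were HSE-bla HeLa treated with DMSO-dissolved compounds for 5 h at 37 C following overnight plating.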
# [8] = qHTS assay to identify small molecule antagonists of the thyroid receptor (TR) signaling pathway (AID 743065); also: potency is read from the fitted curve at half-maximal effect; nearly all actives have a fitted effect of over 55% in size
# Method in brief: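 GH3.TRE-Luc rat pituitary cells (two TREs driving luciferase) were dosed with compound, then stimulated with 1 nM T3 (final) for 23.5 h at 37 C. ONE-Glo luminescence was the read-out, with CellTiter-Fluor fluorescence as the cytotoxicity counter-screen.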
# [9] = qHTS assay to identify small molecule antagonists of the estrogen receptor alpha (ER-alpha) signaling pathway using the BG1 cell line (AID 743080; calls by dose curve;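 also: BG1 cells stimulated with 17beta-estradiol alongside compound; nearly all actives have a fitted effect of over 25% in size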; also: potency is read from the fitted curve at half-maximal effect)
# Method in brief: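 Endogenous full-length ER-alpha in BG1-Luc-4E2 cells drives a stably integrated 4×ERE luciferase gene; compounds were tested against 17beta-estradiol over 21.5 h, with luminescence and multiplexed viability fluorescence recorded.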
# [10] = qHTS assay for small molecule agonists of the antioxidant response element (ARE) signaling pathway (AID 743202; active = well fitted activation curve with a large enough effect in the signal ratio in the repeat runs, not every such curve was filed as active; the % refers to the signal ratio; also: potency is read from the fitted curve at half-maximal effect)
# Method in brief: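 ARE-bla HepG2 cells (beta-lactamase reporter under the antioxidant response element), plated 5 hours, then exposed to compounds 16 hours at 37 C. LiveBLAzer B/G FRET substrate added for 2 hours at room temperature; fluorescence intensity read.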
# [11] = qHTS assay for small molecule agonists of the antioxidant response element (ARE) signaling pathway - cell viability counter screen (AID 743203; calls by dose curve; also: nearly all actives have a fitted effect of over 55% in size)
# Method in brief: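 HepG2 cells carrying ARE-driven beta-lactamase; 2,000 cells/well; 5 hrs plating; compound pinned from DMSO; 16 hrs 37C/5% CO2; CellTiter-Glo added; 30 min RT; luminescence.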
# [12] = test system: thyroid hormone receptor (rat, GH3 cells); test: qHTS assay to identify small molecule agonists of the thyroid receptor (TR) signaling pathway (AID 743066; calls by dose curve)
# [13] = target: Estrogen receptor (Homo sapiens) (UniProt P03372); test: qHTS assay to identify small molecule antagonists of the estrogen receptor alpha (ER-alpha) signaling pathway (AID 743069; active = well fitted curve in the direction sought with a large enough effect in the signal ratio in the repeat runs, not every such curve was filed as active; the % refers to the signal ratio; also: potency is read from the fitted curve at half-maximal effect)
# Chain of Estrogen receptor (Homo sapiens) (P03372 whole entry, looked up): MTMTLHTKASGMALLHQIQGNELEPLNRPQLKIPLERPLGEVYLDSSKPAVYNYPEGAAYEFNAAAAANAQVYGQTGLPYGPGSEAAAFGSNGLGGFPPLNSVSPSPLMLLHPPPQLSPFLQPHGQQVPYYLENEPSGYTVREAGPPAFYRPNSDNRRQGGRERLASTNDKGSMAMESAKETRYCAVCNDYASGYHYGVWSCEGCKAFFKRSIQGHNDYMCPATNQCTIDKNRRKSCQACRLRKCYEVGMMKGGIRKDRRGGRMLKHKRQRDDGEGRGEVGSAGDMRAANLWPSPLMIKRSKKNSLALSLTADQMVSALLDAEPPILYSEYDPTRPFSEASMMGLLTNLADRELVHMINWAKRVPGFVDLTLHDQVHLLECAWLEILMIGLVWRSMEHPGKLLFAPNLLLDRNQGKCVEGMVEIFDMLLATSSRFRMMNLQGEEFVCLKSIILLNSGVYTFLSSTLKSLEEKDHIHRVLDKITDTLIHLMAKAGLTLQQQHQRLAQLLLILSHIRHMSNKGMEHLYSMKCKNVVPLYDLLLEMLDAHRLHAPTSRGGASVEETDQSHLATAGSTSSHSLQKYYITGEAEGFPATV
# Method in brief: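 HEK293 ER-alpha-UAS-bla GripTite cells, held overnight in 2% charcoal-stripped FBS, 5,000 cells/well, preincubated 4 h, then compound plus 17beta-estradiol for 18 h at 37C. Beta-lactamase read by LiveBLAzer B/G FRET substrate, 2 h at room temperature.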
# [14] = target: Estrogen receptor (Homo sapiens) (UniProt P03372); test: qHTS assay to identify small molecule agonists of the estrogen receptor alpha (ER-alpha) signaling pathway (AID 743075; calls by dose curve; also: potency is read from the fitted curve at half-maximal effect)
# [15] = target: Estrogen receptor (Homo sapiens) (UniProt P03372); test: qHTS assay to identify small molecule agonists of the estrogen receptor alpha (ER-alpha) signaling pathway using the BG1 cell line (AID 743079); conditions: BG1Luc4E2 cells, ERE-luciferase agonist, 22 h; activation: at 70.3 µM (top of the series); also: nearly all actives have a fitted effect of over 20% in size; also: potency is read from the fitted curve at half-maximal effect
# [16] = qHTS assay for small molecule activators of the heat shock response signaling pathway (AID 743210; active = well fitted activation curve with a large enough effect in the signal ratio in the repeat runs, with a control signal flat, not every such curve was filed as active; the % refers to the signal ratio; also: potency is read from the fitted curve at half-maximal effect)
# Method in brief: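 HSE-bla HeLa cells (beta-lactamase reporter under heat shock response elements), plated overnight, then exposed to compounds 5 h at 37 C; LiveBLAzer B/G FRET substrate added, 2.5 h at room temperature, fluorescence intensity read.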
# [17] = target: Peroxisome proliferator-activated receptor gamma (Homo sapiens) (UniProt P37231); test: qHTS assay to identify small molecule agonists of the peroxisome proliferator-activated receptor gamma (PPARg) signaling pathway (AID 743094; active = well fitted activation curve with a large enough effect in the signal ratio in the repeat runs, not every such curve was filed as active; the % refers to the signal ratio)
# Chain of Peroxisome proliferator-activated receptor gamma (Homo sapiens) (P37231 whole entry, looked up): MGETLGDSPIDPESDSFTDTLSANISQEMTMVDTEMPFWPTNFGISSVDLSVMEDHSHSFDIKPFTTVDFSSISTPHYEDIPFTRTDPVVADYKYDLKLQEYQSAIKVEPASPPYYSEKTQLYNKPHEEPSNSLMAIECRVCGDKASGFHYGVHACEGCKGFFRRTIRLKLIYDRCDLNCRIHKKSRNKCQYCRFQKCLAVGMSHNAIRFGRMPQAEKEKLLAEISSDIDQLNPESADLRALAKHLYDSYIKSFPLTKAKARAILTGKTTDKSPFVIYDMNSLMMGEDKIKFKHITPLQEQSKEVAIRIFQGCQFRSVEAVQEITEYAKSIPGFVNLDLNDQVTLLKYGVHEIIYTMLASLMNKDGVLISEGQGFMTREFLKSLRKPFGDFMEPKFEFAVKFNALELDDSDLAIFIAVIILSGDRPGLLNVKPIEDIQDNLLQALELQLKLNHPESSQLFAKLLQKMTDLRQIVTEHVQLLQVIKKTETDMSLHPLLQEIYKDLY
# Method in brief: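 Beta-lactamase FRET fluorescence was the read-out after a 1 h room-temperature substrate step, following 17 h compound treatment at 37C of HEK293H cells expressing a UAS-driven bla reporter responsive to PPARg.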
# [18] = target: Peroxisome proliferator-activated receptor gamma (Homo sapiens) (UniProt P37231); test: qHTS assay to identify small molecule antagonists of the peroxisome proliferator-activated receptor gamma (PPARg) signaling pathway (AID 743191; calls by dose curve; also: nearly all actives have a fitted effect of over 30% in size)
# Method in brief: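 GeneBLAzer PPARg UAS-bla HEK293H cells, 5 h post-plating, exposed to compounds 17 h at 37C. LiveBLAzer B/G FRET substrate added for 1 h at room temperature; beta-lactamase reporter read by fluorescence intensity.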
Compound,Potency [1],Potency [2],Potency (Aromatase (Homo sapiens)),Potency [3],Potency [4],Potency [5],Potency [6],Potency [7],Potency [8],Potency [9],Potency [10],Potency [11],Potency [12],Potency [13],Potency [14],Potency [15],Potency [16],Potency [17],Potency [18]
O=[N+]([O-])[O-].[Tl+],inactive,inactive,69.1 µM (active),inactive,inactive,inactive,inactive,inactive,–,–,–,–,–,–,–,–,–,–,–
CO/N=C(/C1=NOCCO1)c1ccccc1Oc1ncnc(Oc2ccccc2Cl)c1F,–,–,54.4 µM (active),54.4 µM (active),–,–,–,inactive,0.863 µM (active),8.63 µM (active),0.544 µM (active),inactive,–,–,–,–,–,–,–
ClC1=C(Cl)[C@]2(Cl)[C@@H]3[C@H]4C[C@H]([C@@H]5O[C@H]45)[C@@H]3[C@@]1(Cl)C2(Cl)Cl,inactive,inactive,inactive,inactive,inactive,inactive,inactive,inactive,–,inactive,–,inactive,inactive,inactive,inactive,inactive,51.8 µM (active),–,–
CCC(C)Nc1c([N+](=O)[O-])cc(C(C)(C)C)cc1[N+](=O)[O-] (stereo not drawn),inactive,inactive,inactive,inactive,inactive,inactive,inactive,inactive,–,inactive,–,inactive,–,inactive,inactive,61.1 µM (active),–,inactive,inactive
O=C(N[C@H]1N=C(c2ccccc2F)c2cccc3c2N(CC3)C1=O)c1cc2ccccc2[nH]1,–,inactive,inactive,inactive,5.31 µM (active),–,inactive,inactive,5.96 µM (active),–,–,inactive,inactive,–,–,–,–,inactive,–
C[C@]12CC[C@H]3[C@@H](CCC4=CC(=O)CC[C@@H]43)[C@@H]1CC[C@@H]2OC(=O)CCc1ccco1,–,–,–,–,–,–,29.8 µM [setting not given] (active),13.3 µM (active),–,–,–,–,–,–,–,–,–,–,–
CC[N+]1(CC)CCC(OC(=O)C(O)(c2ccccc2)c2ccccc2)C1 (stereo not drawn),–,–,–,–,–,–,inactive,inactive,–,–,inactive,inactive,–,–,–,–,inactive,–,–
CCN(CC)C(=O)N[C@@H]1C=C2c3cccc4[nH]cc(c34)C[C@@H]2N(C)C1,inactive,inactive,–,inactive,–,inactive,inactive,inactive,–,–,inactive,inactive,inactive,–,inactive,inactive,inactive,inactive,inactive
CCCCC(CC)COC(=O)c1ccccc1C(=O)OCC(CC)CCCC (stereo not drawn),–,inactive,inactive,inactive,inactive,inactive,–,–,–,inactive,–,inactive,inactive,inactive,inactive,inactive,–,–,–
COP(=S)(OC)Oc1nc(Cl)c(Cl)cc1Cl,inactive,inactive,inactive,inactive,–,–,–,inactive,–,inactive,inactive,inactive,inactive,–,inactive,inactive,inactive,–,–
Clc1cc(Cl)c(-c2cc(Cl)c(Cl)cc2Cl)cc1Cl,inactive,inactive,inactive,inactive,inactive,inactive,inactive,inactive,–,–,inactive,inactive,inactive,–,–,–,inactive,inactive,–
CCCCCCCc1ccc(O)cc1,inactive,inactive,–,–,inactive,inactive,inactive,inactive,–,inactive,–,–,inactive,–,inactive,24.3 µM (active),inactive,–,–
O.O.O.O=C([O-])[C@H]([O-])[C@@H]([O-])C(=O)[O-].O=C([O-])[C@H]([O-])[C@@H]([O-])C(=O)[O-].[K+].[K+].[Sb+3].[Sb+3],inactive,–,–,inactive,inactive,–,inactive,inactive,–,–,–,inactive,inactive,17.5 µM [inhibitor] (active),inactive,–,–,–,–
C[C@@H]1CC2=CC(=O)CC[C@@H]2[C@H]2CC[C@@]3(C)[C@@H](CC[C@]3(C)O)[C@@H]21,–,–,–,–,–,–,inactive,inactive,–,–,–,inactive,–,–,–,–,inactive,–,inactive
Cc1c([N+](=O)[O-])c(C)c([N+](=O)[O-])c(C(C)(C)C)c1[N+](=O)[O-],inactive,inactive,–,inactive,inactive,inactive,inactive,inactive,–,inactive,inactive,inactive,inactive,–,inactive,inactive,inactive,–,inactive
C[C@H]1[C@H](c2ccc(Cl)cc2)SC(=O)N1C(=O)NC1CCCCC1,inactive,inactive,–,inactive,inactive,inactive,inactive,inactive,61.1 µM (active),61.1 µM (active),–,inactive,–,–,inactive,–,–,–,–
Cc1ccn2nc(S(=O)(=O)Nc3c(F)cccc3F)nc2n1,inactive,inactive,inactive,inactive,inactive,inactive,–,inactive,–,–,inactive,inactive,–,–,–,–,inactive,–,inactive
Cc1ccc2cc3c(ccc4ccccc43)c3c2c1CC3,inactive,inactive,–,inactive,0.487 µM (active),inactive,inactive,inactive,–,0.546 µM (active),1.22 µM (active),inactive,–,inactive,6.18 µM [activator] (active),–,–,–,–
Brc1ccc(Oc2ccc(Br)cc2Br)c(Br)c1,inactive,inactive,inactive,inactive,inactive,inactive,inactive,–,–,–,inactive,–,inactive,–,inactive,19.4 µM (active),inactive,inactive,inactive
Nc1ccc(Cl)cc1C(=O)c1ccccc1F,–,–,–,–,–,–,inactive,inactive,–,–,–,inactive,–,–,–,–,inactive,–,–
CCN(CC)Cc1nccn1-c1ccc([N+](=O)[O-])cc1C(=O)c1ccccc1Cl,inactive,–,–,inactive,–,inactive,inactive,inactive,–,–,21.1 µM (active),inactive,inactive,–,–,–,inactive,–,–
